Rows were chosen to be rich in hits. Some 10% of all compounds tested hit in one or more screens of this group.
PNC assembly inh = blocks assembly of the perinucleolar compartment. PC3M PTB-GFP, PNC prevalence imaging, 16 h; active compounds read low. activity change (PNC), negative = inhibition, % at 10 µM. 3.1% of 140,000 active. AID 2417;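 active means readout at or below -70, meaning at least 70% loss of cells showing the perinucleolar compartment, a nuclear body marking cancer cells; inconclusive means readout between -30 and a set limit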;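 further: plate controls were DMSO wells for no effect and camptothecin positive control wells for full effect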
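PC3M cells stably expressing PTB-GFP, 750–1000 cells/well, treated 16 h at 37 °C with compound (23 nl of library stock), in duplicate. After paraformaldehyde fixation and Hoechst stain, imaged at 20x; PNC prevalence scored by image analysis.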
12-hLO inh = inhibitors of human 12-lipoxygenase (ALOX12) | AID 1452 | 0.12% of 150,000 active | P18054 | Potency, µM (series often up to 57.1 µM), inactives show at the top dose activity change, negative = inhibition, most hits filed as inhibitors | purified 12-hLO, xylenol orange hydroperoxide absorbance; further: potency means the concentration at half of the fitted maximal effect; nearly all actives have a fitted effect of over 55% in size
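Lipoxygenase turnover measured by absorbance at 573 and 405 nm after Fe-XO development. Human 12hLO 150 nM, arachidonate 40 uM, pH 7.0 Hepes buffer with detergent; 15 min compound preincubation, 30 min reaction.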
HPGD block = blocks human HPGD enzyme activity; 4.3% of 150,000 active; P15428; Potency, µM, inactives show at the top dose activity change, negative = inhibition, actives largely listed as inhibitors; AID 894; purified HPGD, NADH fluorescence kinetic, PGE2 substrate; active means well fitted inhibition curve with a large enough effect, not every such curve was filed as active; inconclusive means small, poorly fitted or top-dose-only effect, or another doubt; inactive means no such curve, though single readings can be large or run the other way; further: potency means the concentration at half of the fitted maximal effect
Target sequence (P15428 whole entry, looked up): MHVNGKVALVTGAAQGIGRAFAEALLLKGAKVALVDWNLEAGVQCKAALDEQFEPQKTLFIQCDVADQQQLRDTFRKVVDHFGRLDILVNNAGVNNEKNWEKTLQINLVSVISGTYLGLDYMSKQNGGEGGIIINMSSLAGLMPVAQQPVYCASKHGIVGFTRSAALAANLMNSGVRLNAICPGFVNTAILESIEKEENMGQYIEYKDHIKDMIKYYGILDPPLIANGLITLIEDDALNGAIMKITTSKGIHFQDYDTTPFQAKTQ
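20 nM HPGD preincubated 15 min at room temperature with compound in 50 mM Tris-HCl pH 8, 0.01% Tween 20. Started with 1 mM NAD+ and 30 uM prostaglandin E2; NADH fluorescence (360/450 nm) read 5 times over 30-s intervals, last minus first.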
GLA inh pH 4.5 = alpha-galactosidase A (human) inhibition, pH 4.5; AID 1467; P06280; purified enzyme, 4-MU-alpha-Gal fluorescence, pH 4.5; activity change, negative = inhibition, % at 105 µM; 230,000 tested, under 10 active;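 further: 0% = full activity with enzyme and -100% = basal without enzyme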
Target sequence (P06280 whole entry, looked up): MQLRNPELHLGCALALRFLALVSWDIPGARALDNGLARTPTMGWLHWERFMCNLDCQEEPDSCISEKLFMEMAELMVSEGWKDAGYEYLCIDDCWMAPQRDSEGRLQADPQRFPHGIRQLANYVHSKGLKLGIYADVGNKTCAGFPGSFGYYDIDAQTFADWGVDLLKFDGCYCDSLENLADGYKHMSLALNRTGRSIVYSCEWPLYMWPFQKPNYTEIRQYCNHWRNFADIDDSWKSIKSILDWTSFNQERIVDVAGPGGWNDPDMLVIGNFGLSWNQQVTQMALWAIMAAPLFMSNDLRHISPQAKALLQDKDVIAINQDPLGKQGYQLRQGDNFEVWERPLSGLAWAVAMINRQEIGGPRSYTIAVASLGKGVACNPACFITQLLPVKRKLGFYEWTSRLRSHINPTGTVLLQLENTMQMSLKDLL
aGal spleen mod = inhibits or activates alpha-galactosidase in human spleen homogenate; P06280; AID 2107; 0.008% of 240,000 active; Potency, µM (highest dose often 80 µM), for inactives: top-dose activity change, negative = inhibition, most hits filed as inhibitors; human spleen homogenate, 4MU-alpha-Gal fluorescence, 40 min;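 further: potency means the concentration at half of the fitted maximal effect; 0% = enzyme with vehicle and -100% = no enzyme basal signal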
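qHTS titration in buffer at pH 5.0. Alpha-galactosidase activity in spleen homogenate was measured via 4-methylumbelliferone release from 1 mM fluorogenic substrate after 40 min at 37C and a pH 10 stop. AC50 came from Hill fits of control-normalized data.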
ALDH1A1 block = inhibitors of human aldehyde dehydrogenase 1A1 | Purified ALDH1A1, NADH fluorescence, propionaldehyde substrate | Potency, µM (series often up to 75.3 µM), for the others: top-dose activity, negative = inhibition, most hits filed as inhibitors | 7.3% of 220,000 active | AID 1030; active means well fitted inhibition curve with a large enough effect, not every such curve was filed as active; inconclusive means small, poorly fitted or top-dose-only effect, or another doubt; inactive means no such curve, though single readings can be large or run the other way;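 further: potency means the concentration at half of the fitted maximal effect; plate controls were no enzyme wells and a reference inhibitor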
* hit, by the source's call; [ ] = remark or other dose. Unless noted, the call rests on the fitted dose curve; in most records, active means well fitted curve in the direction sought with a large enough effect; inconclusive means small, poorly fitted or top-dose-only effect, or another doubt; inactive means no such curve, though single readings can be large; an effect the other way counts as inactive or inconclusive. Unless noted, on the % scale 0 is the no-effect control and ±100 the full control effect.

What do the screens show for `CCn1c(SCC(N)=O)nc2sc3c(c2c1=O)CCN(C)C3`?
GLA inh pH 4.5: 5.4; aGal spleen mod: -0.8%; ALDH1A1 block: inconclusive

How did O=C(N/N=C/c1ccc2c(c1)OCO2)c1cc(-c2ccccc2Cl)nc2ccccc12 do in these assays?
PNC assembly inh: -18.4; 12-hLO inh: -3.1%; HPGD block: inconclusive; GLA inh pH 4.5: -3.5; aGal spleen mod: 1.7%; ALDH1A1 block: inconclusive

What do the screens show for `O=C(CCl)NC(=O)NC12CC3CC(CC(C3)C1)C2`?
PNC assembly inh: 28.8; 12-hLO inh: 0.5%; HPGD block: -9.0%; GLA inh pH 4.5: 5.5; aGal spleen mod: -4.3%; ALDH1A1 block: 7.94µM*

Results for Cc1ccc(O)c(-c2cc(C(F)(F)C(F)F)[nH]n2)c1 ?
PNC assembly inh: -7.3; 12-hLO inh: -19.9%; HPGD block: 15.8µM*; GLA inh pH 4.5: -6.8; aGal spleen mod: 5.5%; ALDH1A1 block: 16.9%

Results for CCc1nc(SCC(=O)c2ccccc2)c2ccccc2n1 ?
GLA inh pH 4.5: -4.4; aGal spleen mod: 3.4%; ALDH1A1 block: inconclusive

What do the screens show for `Cc1nnsc1C(=O)NNc1ccc(C(C)(C)C)cc1`?
GLA inh pH 4.5: 2.8; aGal spleen mod: 3.9%; ALDH1A1 block: 31.6µM*

What do the screens show for `O=C(CCCn1c(=S)[nH]c2ccc(Br)cc2c1=O)NCC1CCCO1` (configuration not stated)?
PNC assembly inh: 14.5; 12-hLO inh: 2.8%; HPGD block: 7.08µM*; GLA inh pH 4.5: 0.4; aGal spleen mod: -3.0%; ALDH1A1 block: 1.41µM*

What do the screens show for `COc1ccc(C2CC(=O)N(C)c3ccccc3S2)cc1OC` (configuration not stated)?
GLA inh pH 4.5: 1.3; aGal spleen mod: -3.0%; ALDH1A1 block: 10.1%

What do the screens show for `O=C(CCl)NC(Cc1ccccc1)c1ccccc1` (configuration not stated)?
GLA inh pH 4.5: 1.2; aGal spleen mod: 0.6%; ALDH1A1 block: 1.41µM*

What do the screens show for `CCC(=O)N1CCc2cc(S(=O)(=O)NC(C(=O)NC(C)c3ccccc3)C(C)C)ccc21` (configuration not stated)?
PNC assembly inh: inconclusive; 12-hLO inh: -1.8%; HPGD block: -4.2%; GLA inh pH 4.5: 5.5; aGal spleen mod: 3.4%; ALDH1A1 block: 17.4%

Results for CCCC(=O)NC(=S)NNC(=O)c1ccc([N+](=O)[O-])cc1 ?
PNC assembly inh: inconclusive; 12-hLO inh: 1.7%; HPGD block: -9.9%; GLA inh pH 4.5: 1.3; aGal spleen mod: -6.2%; ALDH1A1 block: 17.8µM*

What do the screens show for `c1ccc(CSc2ncn(-c3ccccc3)n2)cc1`?
PNC assembly inh: 5.9; 12-hLO inh: 0.6%; HPGD block: 17.8µM*; GLA inh pH 4.5: -2.4; aGal spleen mod: 3.8%; ALDH1A1 block: 2.0%

Results for C=CCn1c(Sc2ncc([N+](=O)[O-])s2)n[nH]c1=O ?
GLA inh pH 4.5: -2.6; aGal spleen mod: -0.9%; ALDH1A1 block: 2µM*

Results for CCOc1ccc(S(=O)(=O)N(CC(=O)N/N=C/c2cccs2)c2ccc(C)cc2)cc1 ?
PNC assembly inh: inconclusive; 12-hLO inh: -7.8%; HPGD block: -28.9%; GLA inh pH 4.5: -4.9; aGal spleen mod: 2.0%; ALDH1A1 block: 5.0%

What do the screens show for `C/C(=N/OC(=O)c1ccc(C(F)(F)F)cc1)c1oc(C)nc1C`?
GLA inh pH 4.5: -21.0; aGal spleen mod: 4.6%; ALDH1A1 block: 10.2%

What do the screens show for `C[C@@H]1CCCN(C[C@@H](O)CN2CCCc3ccccc32)C1`?
12-hLO inh: -2.0%[11.4 µM]; HPGD block: -12.3%; ALDH1A1 block: -0.7%[13.5 µM]

Results for COc1ccc(NC(=O)c2ccc(-c3ccc([N+](=O)[O-])cc3)o2)cc1OC ?
PNC assembly inh: 21.8; 12-hLO inh: -2.8%; HPGD block: -27.4%; GLA inh pH 4.5: -7.7; aGal spleen mod: 1.3%; ALDH1A1 block: -9.6%

How did COc1ccccc1CN(C)C(=O)C1COc2ccccc2O1 (configuration not stated) do in these assays?
PNC assembly inh: inconclusive; 12-hLO inh: -2.0%; HPGD block: 7.08µM*; GLA inh pH 4.5: 10.0; aGal spleen mod: 22.3%; ALDH1A1 block: -3.3%

Results for CCC(C)(C(=O)NC1CCCCC1)N(C(=O)Cc1cccs1)c1ccccc1 (configuration not stated) ?
PNC assembly inh: -6.3; 12-hLO inh: -0.2%; HPGD block: -0.5%; GLA inh pH 4.5: -6.5; aGal spleen mod: -2.2%; ALDH1A1 block: 0.1%

How did Cc1ccc(C(=O)NCC(=O)NCC(=O)OCC(=O)c2ccc(F)cc2)cc1 do in these assays?
PNC assembly inh: 41.5; 12-hLO inh: 2.1%; HPGD block: -16.4%; GLA inh pH 4.5: 4.2; aGal spleen mod: -4.6%; ALDH1A1 block: -2.1%

How did Cc1cc(/C=C2\SC(=Nc3ccccc3)NC2=O)c(C)n1-c1ccc(S(N)(=O)=O)cc1 do in these assays?
PNC assembly inh: -29.8; 12-hLO inh: -17.4%; HPGD block: -18.3%; GLA inh pH 4.5: -19.3; aGal spleen mod: 1.4%; ALDH1A1 block: 28.2µM*

Results for CCc1nc(N[C@H](C(=O)O)C(C)CC)c2oc3ccccc3c2n1 (some centres not stated) ?
PNC assembly inh: 25.4; 12-hLO inh: -1.1%; HPGD block: -6.5%; GLA inh pH 4.5: 8.5; aGal spleen mod: 4.9%; ALDH1A1 block: 0.501µM*

How did O=C(NC(=S)Nc1ccc(S(=O)(=O)N2CCCCC2)cc1)c1ccc(Cl)cc1 do in these assays?
PNC assembly inh: inconclusive; 12-hLO inh: inconclusive; HPGD block: inconclusive; GLA inh pH 4.5: -9.5; aGal spleen mod: -3.8%; ALDH1A1 block: 0.501µM*

How did O=C(CSc1ccc(-c2ccco2)nn1)NCc1ccccc1 do in these assays?
PNC assembly inh: -24.1; 12-hLO inh: 2.6%; HPGD block: inconclusive; GLA inh pH 4.5: -5.5; aGal spleen mod: 4.0%; ALDH1A1 block: inconclusive

How did Cc1[nH]c(=O)c(C(=O)c2ccccc2O)cc1C(=O)O do in these assays?
GLA inh pH 4.5: 2.2; aGal spleen mod: -6.7%; ALDH1A1 block: -4.1%

How did Cc1cccc(/C(N)=N/OC(=O)c2ccc(Cl)cc2Cl)c1 do in these assays?
PNC assembly inh: -2.2; 12-hLO inh: 0.7%; HPGD block: 15.8µM*; GLA inh pH 4.5: 0.5; aGal spleen mod: -2.5%; ALDH1A1 block: 8.6%

What do the screens show for `Oc1ccc(-c2nc3cnccn3c2Nc2ccc3c(c2)OCCO3)cc1`?
PNC assembly inh: -19.1; 12-hLO inh: inconclusive; HPGD block: 11.2µM*; GLA inh pH 4.5: 3.0; aGal spleen mod: -5.0%; ALDH1A1 block: 39.8µM*

Results for Nc1nc(-c2c[nH]c3ccccc23)cs1 ?
PNC assembly inh: 4.0; 12-hLO inh: -10.8%; HPGD block: -20.7%; GLA inh pH 4.5: -1.0; aGal spleen mod: -15.4%; ALDH1A1 block: 7.94µM*

How did CC[C@H](C)[C@H](NC(=O)[C@H](Cc1ccc(O)cc1)NC(=O)[C@@H](NC(=O)[C@H](CCCN=C(N)N)NC(=O)[C@@H](N)CC(=O)O)C(C)C)C(=O)N[C@@H](Cc1cnc[nH]1)C(=O)N1CCC[C@H]1C(=O)O do in these assays?
aGal spleen mod: 9.6%

Results for COc1ccc(/C=C(\C#N)C(N)=O)cc1OC ?
12-hLO inh: -0.9%[11.4 µM]; HPGD block: -4.2%; ALDH1A1 block: -7.3%[13.5 µM]

Source: PubChem BioAssay (National Center for Advancing Translational Sciences (NCATS))
